Drawing on PubChem BioAssay (Tox21), this text covers outcome for 40 compounds.

Results filed as inconclusive are left out. The source made the active and inactive calls. The call rests on the fitted dose curve; in most records, active means well fitted cell-killing curve with a large enough effect in the repeat runs; inconclusive means weak or mixed curves; inactive means flat fitted curve, though single readings scatter.

This experiment can be described thus: qHTS assay to identify small molecule antagonists of the estrogen receptor beta (ER-beta) signaling pathway - cell viability counter screen (AID 1259382). Further: nearly all actives have a fitted effect of over 55% in size. Conditions: ER-beta-UAS-bla HEK293T viability, CellTiter-Glo luminescence, 16 h; series mostly up to 92.4 µM. An excerpt: U.S. Tox21 Program National Center for Advancing Translational Sciences [NCATS] NIH Chemical Genomics Center [NCGC] U.S. Environmental Protection Agency [EPA] National Institutes of Environmental Health Sciences [NIEHS] National Toxicology Program [NTP] U.S. Food and Drug Administration [FDA] Tox21 Assay Overview: Estrogen receptor (ER), a nuclear hormone receptor, plays an important role in development, metabolic homeostasis and reproduction. Two subtypes of ER, ER-alpha and ER-beta, have similar expression patterns with some uniqueness in both types. Endocrine disrupting chemicals (EDCs) and their interactions with steroid hormone receptors like ER causes disruption of normal endocrine function. To identify the compounds that inhibit ER signaling, an ER-beta-UAS-bla GripTite cell line (Life Technologies, Madison, WI, USA) containing a beta-lactamase reporter gene under the control of an UAS response element was used to screen Tox21 10K compound library. The cytotoxicity of the Tox21 compound library against the ER-beta-bla cell line was tested in parallel by measuring the cell viability using CellTiter-Glo assay in the same wells.
Tox21 Assay Protocol Summary: ER-beta-UAS-bla HEK293T cells were dispensed at 2,000 cells/4 uL of assay medium containing 2% charcoal stripped FBS per well into black wall/clear-bottom 1536-well plates using a Multidrop Combi (ThermoFisher Scientific, Waltham, MA) dispenser. After the assay plates were incubated at a 37C and 5% CO2 for 6 hr, 23 nL of compounds dissolved in DMSO, positive controls or DMSO only was transferred to the assay plate by a Pintool station (Kalypsys, San Diego, CA), followed by addition of 1 uL (1nM as final concentration) of 17-beta-estradiol (E2) in assay medium using a Flying Reagent Dispenser (FRD, Aurora Discovery, San Diego, CA). The plates were incubated at 37C and 5% CO2 for 16 hr. Then 1 uL of LiveBLAzer B/G FRET substrate was added using a Flying Reagent Dispenser, the plates were incubated at room temperature for 2 hours, and fluorescence intensity was measured by an Envision plate reader (PerkinElmer, Shelton, CT). For cell viability readout that measures cytotoxicity, 4 uL/well of CellTiter-Glo reagent was added into the assay plates using a FRD. After 30 min incubation at room temperature, the luminescence intensity in the plates was measured using a ViewLux (PerkinElmer) plate reader.
Background: In qHTS, concentration-response curves come from the screen itself.
With `CC(C)C(=O)OCC(C)(C)C(O)C(C)C` (stereo not given), the compound was called inactive.

For `CCCCCCCCOC(=O)CCCCCCCCC(=O)OCCCCCCCC`, the call was inactive.

For `Cc1ccc([N+](=O)[O-])cc1Cl`, the call was inactive.

For `CC(=O)N(CC(O)CN(C(C)=O)c1c(I)c(C(=O)NCC(O)CO)c(I)c(C(=O)NCC(O)CO)c1I)c1c(I)c(C(=O)NCC(O)CO)c(I)c(C(=O)NCC(O)CO)c1I` (stereo not given), the outcome was inactive.

As for `NC(=O)Cc1cccc(C(=O)c2ccccc2)c1N`, the call was inactive.

Take `CN1C(=O)CC(c2ccccc2)C1=O` (stereo not given): the result was inactive.

As for `COc1ccc(S(=O)(=O)Nc2nnc(CC(C)C)s2)cc1`, the call was inactive.

Take `CN(C)Cc1ccccc1`: the result was inactive.

Regarding `COC(=O)C(C)O` (stereo not given), the call was inactive.

Turning to `O=C(O)c1cccc(Cl)c1Cl`, the compound was classed as inactive.

For the compound `CC1=NN(c2cc(Cl)c(S(=O)(=O)O)cc2Cl)C(=O)C1N=Nc1ccc(S(=O)(=O)O)cc1` (stereo not given), the compound was classed as inactive.

Take `CCN[C@H]1CN(CCCOC)S(=O)(=O)c2sc(S(N)(=O)=O)cc21`: the compound was called inactive.

Take `Oc1ccccc1F`: the result was inactive.

Regarding `CCCC(CCC)(C(=O)OCC)C(=O)OCC`, the result was inactive.

As for `Cn1cnc2c(F)c(Nc3ccc(Br)cc3Cl)c(C(=O)NOCCO)cc21`, the outcome was inactive.

Take `O=S(=O)(O)C(F)(F)F`: the result was inactive.

As for `OCC(CBr)(CBr)CBr`, the compound was classed as inactive.

As for `O=CCCc1ccccc1`, the call was inactive.

Regarding `NC/C=C/C(=O)O`, the compound was classed as inactive.

`CN(C)CC[C@@H](c1ccc(Cl)cc1)c1ccccn1`: the result was inactive.

In the case of `Cc1ncc(CO)c(CN)c1O`, the compound was classed as inactive.

With `CCCC1CCC(=O)O1` (stereo not given), the result was inactive.

Take `CC(=O)N[C@@H](CC(C)C)C(=O)O`: the compound was classed as inactive.

Regarding `C=O`, the outcome was inactive.

For the compound `CC(C)S`, the compound was classed as inactive.

With `CN1CCC[C@@H]1Cc1c[nH]c2ccc(CCS(=O)(=O)c3ccccc3)cc12`, the outcome was inactive.

With `NS(=O)(=O)c1cc(-c2nn[nH]n2)c(NCc2cccs2)cc1Cl`, the outcome was inactive.

As to `CC/C=C\CCOC(=O)C(C)C`, the result was inactive.

As for `COc1cc(N)c(Cl)cc1C(=O)NC1CCN(Cc2ccccc2)CC1`, the call was inactive.

As to `C=CC(C)(O)CC/C=C(\C)CCC=C(C)C` (stereo not given), the outcome was inactive.

As for `CCOC(=O)c1ccccc1O`, the outcome was inactive.

For the compound `CCOC(=O)C1CC(=O)C(=C(O)C2CC2)C(=O)C1` (stereo not given), the result was inactive.

Consider `COC(=O)N[C@H](C(=O)N[C@@H](Cc1ccccc1)[C@@H](O)CN(Cc1ccc(-c2ccccn2)cc1)NC(=O)[C@@H](NC(=O)OC)C(C)(C)C)C(C)(C)C`, for which the call was inactive.

As to `CC1(C)O[C@@H]2C[C@H]3[C@@H]4CCC5=CC(=O)CC[C@]5(C)[C@@]4(F)[C@@H](O)C[C@]3(C)[C@]2(C(=O)CCl)O1`, the outcome was inactive.

With `CC(C)NCC(O)COc1ccc(CCOCC2CC2)cc1` (stereo not given), the call was inactive.

For the compound `ICCc1ccccc1`, the compound was called inactive.

In the case of `CCOc1ccc2nc(N)sc2c1`, the result was inactive.

`CC(C)CC(=O)OCc1ccccc1`: the call was inactive.

`CC(=O)O[C@H]1CC[C@@]2(C)C(=CC[C@@H]3[C@@H]2CC[C@]2(C)C(C(C)=O)=CC[C@@H]32)C1`: the result was inactive.

Take `CCCCC(CC)COC(=O)COc1cc(Cl)c(Cl)cc1Cl` (stereo not given): the call was inactive.
